Measurements as given in PubChem BioAssay (NCI).
About 83,000 compounds went through this panel and 20% of them were active in at least one assay; those are over-represented in the sample as a whole.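 In brief: 96-well plates, 48 h treatment, single concentration, percent growth endpoint.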 A number with no mark means an inactive call. Calls of active or inactive are those of the source. The calls were made as follows: active = growth percent below 10; inactive = the rest. Where a SMILES comes first, the peptide text is derived from it. [ ]: non-standard residue; d: D form. ξ: configuration not given here. ξD = NC(CC(=O)O)C(=O)O

Columns and labels:
Experiment in all cases: NCI-60 one-dose screen, 48 h (100 = growth as untreated, 0 = no growth, -100 = all killed)
Details in all cases: 10 µM unless noted
SK-MEL-2 melanoma = tested on: SK-MEL-2 melanoma
SN12C renal = tested on: SN12C renal
UO-31 renal = tested on: UO-31 renal
TK-10 renal = tested on: TK-10 renal
ACHN renal = tested on: ACHN renal
CAKI-1 renal = tested on: CAKI-1 renal
A498 renal = tested on: A498 renal
CCRF-CEM leukemia = tested on: CCRF-CEM leukemia
MOLT-4 leukemia = tested on: MOLT-4 leukemia
SR leukemia = tested on: SR leukemia
RPMI-8226 leukemia = tested on: RPMI-8226 leukemia
OVCAR-8 ovarian = tested on: OVCAR-8 ovarian
OVCAR-5 ovarian = tested on: OVCAR-5 ovarian
OVCAR-4 ovarian = tested on: OVCAR-4 ovarian
SK-OV-3 ovarian = tested on: SK-OV-3 ovarian
IGROV1 ovarian = tested on: IGROV1 ovarian
OVCAR-3 ovarian = tested on: OVCAR-3 ovarian
HS 578T breast = tested on: HS 578T breast
NCI/ADR-RES ovarian = tested on: NCI/ADR-RES ovarian
EKVX NSCLC = tested on: EKVX NSCLC

Compound | growth (SK-MEL-2 melanoma) | growth (SN12C renal) | growth (UO-31 renal) | growth (TK-10 renal) | growth (ACHN renal) | growth (CAKI-1 renal) | growth (A498 renal) | growth (CCRF-CEM leukemia) | growth (MOLT-4 leukemia) | growth (SR leukemia) | growth (RPMI-8226 leukemia) | growth (OVCAR-8 ovarian) | growth (OVCAR-5 ovarian) | growth (OVCAR-4 ovarian) | growth (SK-OV-3 ovarian) | growth (IGROV1 ovarian) | growth (OVCAR-3 ovarian) | growth (HS 578T breast) | growth (NCI/ADR-RES ovarian) | growth (EKVX NSCLC)
CCCCC(CCc1ccc([N+](=O)[O-])cc1)(C(C)=O)C(=O)OCC (stereo unspecified) | 99.6% | 103% | 67.7% | 97.3% | 114% | 96.8% | 50.6% | 94.5% | 90.3% | 63.5% | 96.2% | 104% | 105% | 89.5% | 112% | 101% | 96.4% | 92% | 104% | –
CCCCCC[C@@H](O)C/C=C\CCCCCCCC(=O)OCCOC | 97.6% | 98.3% | – | 99.1% | 100% | 103% | 107% | 94.3% | 122% | 122% | 102% | 101% | 103% | 98.4% | 114% | 114% | 112% | 101% | 104% | 79.1%
Cc1cc2nc(CC(=O)c3ccncc3)c(=O)[nH]c2cc1C | 115% | 84.7% | – | 107% | 93.6% | 82.9% | 98.4% | 93.6% | 104% | – | 103% | 102% | 97.2% | 93.8% | 104% | 105% | 112% | 66.8% | 96.8% | 56.1%
Oc1ccc2c(c1)CCc1ccccc1-2 | 115% | 107% | 90.3% | 100% | 109% | 101% | 68.6% | 97.3% | 103% | 104% | 105% | 106% | 92.4% | 90.9% | 105% | 116% | 112% | 96.8% | 114% | –
CCOC(=O)NC(/C=C/c1ccccc1)NC(=O)OCC | 104% | 99% | 91.2% | 100% | 109% | 94.5% | 89.3% | 98.4% | 98.7% | 103% | 101% | 108% | 108% | 109% | 90.3% | 106% | 107% | 103% | 109% | –
O=C(Cc1nc2cc(Cl)c(Cl)cc2nc1CC(=O)c1ccccc1)c1ccccc1 | 90.2% | 75.4% | – | 119% | 59.2% | 68.6% | 125% | 27.1% | 28.9% | – | 25.7% | 73.3% | 77.5% | 74.4% | 77.4% | 61% | 81.5% | 58.8% | 74.6% | 51.4%
O=C(/C(Cl)=N/O)c1ccc(-c2ccccc2)cc1 | 110% | 103% | 57.9% | 106% | 86.8% | 91.1% | 123% | 8.56% (active) | 83.3% | -24% (active) | 85.2% | 97.8% | 109% | 112% | 99.5% | 71.8% | 72.3% | 110% | 99.9% | –
O=C1C=CC(=O)N1C1CCCCCCCCCCC1 | 84.2% | 82.9% | 60.4% | 71.5% | 50.1% | 43.5% | 113% | -11% (active) | 6.51% (active) | 5.7% (active) | 31.1% | 86% | 99.8% | 89.5% | 90.6% | 80.3% | 53% | 108% | 102% | –
CCCCN(CCCC)CCCCCCCCCCO | 86.9% | 107% | 81.3% | 93.6% | 97.1% | 105% | 123% | 98% | 83% | 81% | 133% | 107% | 97.3% | 93.4% | 109% | 94% | 104% | 105% | 103% | –
CN(Cc1ccccc1)c1ccc(SC#N)cc1 | 98.4% | 103% | 37.7% | 95.8% | 78.8% | 98.9% | 93% | 10.8% | 55.4% | -6.68% (active) | 74.8% | 85% | 106% | 68.9% | 112% | 98.8% | 71.4% | 89.7% | 86.7% | –
COC(=O)[C@]1(C)CCC[C@]2(C)c3ccc(C(C)C)cc3C(=O)[C@@H](Br)[C@@H]12 | 103% | 96.1% | 69.5% | 102% | 92.6% | 89% | 109% | 70.9% | 60.1% | 65.6% | 81.1% | 77.9% | 113% | 82.3% | 96.9% | 111% | 95.4% | 98% | 96.7% | –
CC[n+]1ccc(Nc2ccc(NC(=O)c3ccc(Nc4cc[n+](CC)c5ccc([N+](=O)[O-])cc45)cc3)cc2)cc1 | 111% | 86% | 91.4% | 152% | 96.9% | 94.2% | 103% | 89.1% | 93.3% | 75.7% | 41.9% | 79% | 107% | 56.8% | 84.5% | 115% | 91.8% | 97% | 106% | –
CCN(CC)c1ccc(/C=C\C(=O)c2ccc(NC(C)=O)cc2)cc1 | 76.8% | 48.9% | – | 92.4% | 61.4% | 54.9% | 71.6% | 82.9% | – | – | 76.9% | 76% | 68.5% | 90.6% | 69.2% | – | – | 55.1% | 37.9% | 79.1%
NCC(=O)NC(CC(=O)O)C(=O)O (stereo unspecified) (H-Gly-[ξD]-OH) | 111% | 99% | – | 97.7% | 106% | 89.8% | 105% | 79.3% | 109% | – | 111% | 107% | 107% | 104% | 108% | 107% | 125% | 99% | 104% | 94.7%
CCN(CC)CCNC(Cc1ccccc1)c1ccc(OCc2ccccc2)cc1 (stereo unspecified) | 97% | 73.2% | 41% | 64% | 61.4% | 85.2% | 49.8% | 51.4% | 57.4% | 24.7% | 34.8% | 79.7% | 56.2% | 66.7% | 83.1% | 57.7% | 95.4% | 70.8% | 76.1% | –
O=C(CBr)c1ccc(OC(=O)c2ccccc2)cc1 | 111% | 103% | – | 117% | 97.5% | 100% | 74.4% | 67.6% | 95.3% | 88.6% | 89.9% | 104% | 102% | 99% | 100% | 116% | 105% | 108% | 101% | 118%
Nc1ccc(C(=O)/C=C/c2ccccc2)cc1 | 91.6% | 98.4% | 62.1% | 85.2% | 105% | 98.5% | 101% | 58.7% | 75.4% | 46.9% | 43% | 102% | 113% | 105% | 110% | 90.4% | 75.2% | 106% | 101% | –
